Screening results as filed in PubChem.
GPR151 activ – activates the human receptor GPR151 | actives 1% (n = 650,000) | PathHunter beta-arrestin GPR151 cells, luminescence | Q8TDV0 | activation, % at 11.2 µM; in the data active = activation above about 4.9%
Target sequence (Q8TDV0 whole entry, looked up): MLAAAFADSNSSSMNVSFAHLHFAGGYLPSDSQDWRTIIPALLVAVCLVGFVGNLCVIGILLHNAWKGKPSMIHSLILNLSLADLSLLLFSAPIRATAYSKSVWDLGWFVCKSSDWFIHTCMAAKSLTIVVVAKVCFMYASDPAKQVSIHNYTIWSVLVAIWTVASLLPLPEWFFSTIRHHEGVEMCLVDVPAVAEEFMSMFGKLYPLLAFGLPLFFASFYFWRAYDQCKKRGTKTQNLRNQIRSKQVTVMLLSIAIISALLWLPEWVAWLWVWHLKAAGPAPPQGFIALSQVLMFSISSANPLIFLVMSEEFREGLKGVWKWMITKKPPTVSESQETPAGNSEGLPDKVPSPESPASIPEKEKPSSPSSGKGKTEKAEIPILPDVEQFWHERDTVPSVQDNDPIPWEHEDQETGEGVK
FBW7 act – human FBW7 E3 ligase activation, primary screen; Q969H0; AlphaScreen FBW7–phospho-cyclin E peptide binding, activator screen; normalized activity (activation), % at 26.1 µM; actives 0.13% (n = 650,000); AID 1259310; in the data active = normalized activity above about 1.9%;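 also: purified mutant Fbw7 with reduced substrate affinity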
MITF primary – blocks human microphthalmia-associated transcription factor; actives 0.91% (n = 650,000); inhibition, % at 2.6 µM; O75030; AlphaScreen MITF homodimerization, bead proximity signal; AID 1259374; in the data active = inhibition above about 50%
TEAD-YAP inh – TEAD-YAP interaction inhibition. inhibition, % at 9.12 µM. HEK-TIYL cells, TEAD-Gal4/YAP UAS-luciferase luminescence. actives 1.4% (n = 640,000). AID 1259422; in the data active = inhibition above about 32%
Of the large screens only hits and unclear results are named; the others gave an inactive call. Sampled rows, rich in hits. Any-hit rate of the full collection: about 3.5%.

COc1cccc(C(=O)Nc2noc3ccccc23)c1	TEAD-YAP inh 57
C/C(=N\NC(=O)c1cc(-c2c(C)nn(-c3ccccc3)c2C)n[nH]1)c1ccccc1O	TEAD-YAP inh 43.8
CCOc1ccc(S(=O)(=O)N2CCN(CC(O)c3ccccc3)CC2)cc1 (stereo unspecified)	none
Cc1ccccc1NC(=O)N1CCC(Cn2cnc3ccccc32)CC1	none
CC(C)N(CCNc1nc(Nc2nccc3ccccc23)nc2c1ncn2C1CCCCC1)C(C)C	none
COc1ccccc1C(=O)Nc1nc2ccccc2s1	TEAD-YAP inh 95
Nc1ncnc(N2CCCCCC2)c1[N+](=O)[O-]	TEAD-YAP inh 49
CCn1ccnc1CNC(=O)CC1C(=O)NCCN1Cc1ccc(F)c(F)c1 (stereo unspecified)	none
CCOc1ccc(S(=O)(=O)Nc2cc([N+](=O)[O-])ccc2OC)cc1	TEAD-YAP inh 51.3
CCOC(=O)c1cn2nc(N3CCCCC3)ccc2n1	TEAD-YAP inh 43
CCOC(=O)c1[nH]c(C)c(C(=O)Nc2ccc(F)cc2C)c1C	TEAD-YAP inh 47
CSc1ccc(C2C(C#N)=C(N)N(c3sc4c(c3C#N)CCCC4)C3=C2C(=O)CC(C)(C)C3)cc1 (stereo unspecified)	none
CC(C)(C)C(=O)NC(NCC1CCCO1)C(Cl)(Cl)Cl (stereo unspecified)	none
Fc1ccc(-c2cn3cc(Cl)ccc3n2)cc1	TEAD-YAP inh 37
CCOc1ccc(S(=O)(=O)N(CC(=O)Nc2ccc(Cl)cc2C)c2ccccc2)cc1	none
O=C(Cc1ccccc1)NC(c1ccccc1)c1ccc2cccnc2c1O (stereo unspecified)	TEAD-YAP inh 58
CC(=O)/C(N=Nc1cc([N+](=O)[O-])ccc1C(=O)O)=C(/O)c1ccccc1	none
COc1ccccc1-c1ccnc(Nc2ccc(S(N)(=O)=O)cc2)n1	MITF primary 68, TEAD-YAP inh 34
Oc1ccccc1/C=N/c1ccnn1-c1ccccc1	TEAD-YAP inh 32
COc1ccc(CCNc2nc(-c3ccc(C(=O)N4CCN(C)CC4)cc3)nc3c2ncn3-c2ccccc2)cc1	TEAD-YAP inh 41
C(=C\CSc1nc(-c2ccccc2)c(-c2ccccc2)o1)/CSc1nc(-c2ccccc2)c(-c2ccccc2)o1	none
C/C(=N\NC(N)=S)c1ccc([N+](=O)[O-])cc1	TEAD-YAP inh 36
CCOC(=O)c1cn2c(n1)sc1cc(F)ccc12	none
O=S(=O)(c1ccc(NC(=S)N/N=C/c2ccccc2O)cc1)N1CCOCC1	MITF primary 68, TEAD-YAP inh 61
COc1cc(OC)c(C(=O)N2CCN(c3ccc([N+](=O)[O-])cc3)CC2)cc1OC	none
c1cnc(Nc2nc(NC3CC3)c3ncn(C4CCCCC4)c3n2)nc1	none
CCC(CC)C(=O)Nc1cccc(C(=O)Nc2ccc3c(c2)OCCO3)c1	none
CC(C)n1c2ccccc2n2c(=S)[nH]nc12	none
CN(C(=O)c1cccs1)C(Cc1ccccc1)C1CCN(C(=O)c2cnsn2)CC1 (stereo unspecified)	none
O=Cc1ccc(-c2ccc(C(=O)O)c(O)c2)o1	MITF primary 86
CNC(=O)c1ncccc1Nc1cc(Nc2ccc(C(=O)N(C)C)cn2)ncc1C(F)(F)F	TEAD-YAP inh 72.3
COc1cc(/C=C2/SC(=S)N(CCCC(=O)O)C2=O)ccc1O	TEAD-YAP inh 61
CC(=O)Nc1ccc(NC(=O)CN(c2cccc(C)c2)S(=O)(=O)c2ccccc2)cc1	none
O=C(CN1C(=O)CN(c2ccc(Br)cc2)C1=O)Nc1ccc2ccccc2c1	none
CCCCCCN1C(=O)C2C(C(=O)Nc3cccc(OC)c3)C3C=CC2(O3)C1C(=O)NC1CCCCC1C (stereo unspecified)	none
CCOc1ccc(S(=O)(=O)N2c3ccc(C)cc3C(C)=CC2(C)C)cc1	TEAD-YAP inh 64
C=CCn1c(=O)c2c(nc3n(-c4ccccc4CC)c(C)cn23)n(C)c1=O	none
CCc1nnc(NC(=O)CSc2n[nH]c(C)n2)s1	none
NC1=NC(=O)C(CC(=O)Nc2ccc(NC(=O)CC3SC(N)=NC3=O)cc2)S1 (stereo unspecified)	MITF primary 55
CC(C)n1cnc2c(NCc3cccnc3)nc(N3CCCC3CO)nc21 (stereo unspecified)	TEAD-YAP inh 33
CCOc1cc(/C=C2/SC(=Nc3ccccc3)NC2=O)ccc1O	TEAD-YAP inh 52
CCCCNC(=O)CCCCCn1c(=O)[nH]c2cc(OC)c(OC)cc2c1=O	none
O=C(C(=O)N1CCN(Cc2ccc3c(c2)OCO3)CC1)N1CCCCC1	none
Nc1cccc(-c2cnc3c(Nc4ccccc4)nccn23)c1	TEAD-YAP inh 88
CCCc1ccc(-c2ccc(C(=O)Oc3ccccc3F)cc2)nc1	TEAD-YAP inh 55
CCC(C)OC(=O)C1=C(C)NC2=C(C(=O)CC(c3ccccc3)C2)C1c1cccc2ccccc12 (stereo unspecified)	FBW7 act 2.2
Cc1ccc(CCNC(=O)c2cc3c(s2)CS(=O)(=O)C3)cc1	none
COc1ccc(CNC(=O)N2CCCC(c3nnc(-c4ccccc4F)s3)C2)cc1 (stereo unspecified)	none
CCCc1cc(C(=O)NNC(=O)Nc2ccc(OC)cc2OC)cs1	none
